Drawing on PubChem BioAssay (NCI), this text covers growth for 37 molecules.

Compounds without any hit were thinned out: in the full panel of roughly 83,000, 20% have a hit.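 48-hour exposure, single concentration, 96-well plates; percent growth endpoint where 0 means no net growth. Active: below 10.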 Activity calls are given as the source filed them.

This assay relates to KM12 colon. Briefly: NCI-60 one-dose screen, 48 h (100 = growth as untreated, 0 = no growth, -100 = all killed). As to conditions: 10 µM unless noted.
Turning to `NC(CCl)=NCC12CC3CC(CC(C3)C1)C2`, the growth was -31.6% (active). For the molecule `C=CCc1cc(OC)c(O)c(OC)c1`, the growth is 104% (inactive). Turning to `O=C(O)CC1=CCCCC1`, the growth is 98% (inactive). Regarding `COC(=O)C1=C(C)C(=O)CC1`, the growth was 121% (inactive). Consider `O=C(c1cccc(C(=O)c2ccc3c4c(cccc24)C(=O)N(c2ccccc2)C3=O)c1)c1ccc2c3c(cccc13)C(=O)N(c1ccccc1)C2=O`, for which the growth was 98.2% (inactive). `O=c1n(CC2CO2)c(=O)n(CC2CO2)n1CC1CO1` (configuration not stated): the growth is 84.4% (inactive). To `CCCC1OC(c2ccco2)OCC1CC` (configuration not stated) belongs 103% (inactive); to `COc1cc2c(c(OC)c1OC)-c1ccc(SC)c(=O)cc1[C@@H](NC1OC(CO)C(O)C(O)C1O)CC2` (some centres not stated), -3.89% (active). Regarding `ClCC(Cl)C1CCC(Cl)C(Cl)C1` (configuration not stated), the growth was 105% (inactive). In the case of `O=C(O)c1c[nH]c2ccccc2c1=O`, the growth is 100% (inactive).

For the molecule `O=C(O)c1cccc(-n2ncc(Cl)c(Cl)c2=O)c1`, the growth was 77.2% (inactive).

Turning to `S=c1nc2[nH]c3ccccc3c2n[nH]1`, the growth was 130% (inactive). On to `NCCCN1CCCC1=O`, for which the growth was 104% (inactive). For the molecule `O=S(=O)(O)c1cccc2cccnc12`, the growth is 105% (inactive). In the case of `CC(=O)OCC1CCC(COC(C)=O)CC1` (configuration not stated), the growth was 99.2% (inactive). In the case of `CC1CCC(C(C)(C)[N+](C)(C)C)CC1` (configuration not stated), the growth was 99.7% (inactive).

Turning to `O=C(CCCl)OCCOc1ccccc1`, the growth was 102% (inactive). For the molecule `CC(=O)Nc1ccc(/C=C2\SC(=S)N(/C=C(\C(C)=O)C(N)=O)C2=O)cc1`, the growth is 101% (inactive). For `CC(=O)Nc1ccc(O)c(C)c1`, the growth is 106% (inactive). `CSc1nsc(N)n1`: the growth was 101% (inactive). Regarding `ON1CCCC1`, the growth was 110% (inactive). To `CC(C)(C)CC1(C)NC(=O)NC1=O` (configuration not stated) belongs 106% (inactive). On to `CC(=O)O[C@H]1CC[C@]2(C)C3=C(C(=O)C[C@H]2C1(C)C)[C@]1(C)CC[C@H]([C@H](C)CCC(=O)O)[C@@]1(C)CC3=O`, for which the growth was 106% (inactive).

Regarding `COc1cccc(C(=O)NNC(=O)c2cccc3ccccc23)c1`, the growth was 115% (inactive). Consider `Cc1c(-c2ccc(C3CCCCC3)cc2)nc2ccc(F)cc2c1C(=O)O`, for which the growth was 32% (inactive).

Turning to `Cc1onc(-c2c(F)cccc2Cl)c1-c1ncc(-c2ccc(Br)cc2)o1`, the growth was 36.4% (inactive). In the case of `CC(=O)/C(C)=N\OC(=O)Nc1ccccc1`, the growth is 101% (inactive). `O=C(O)c1cc(I)ccc1O`: the growth is 108% (inactive). Consider `O=C(OC1CCCC1)c1ccccc1Cl`, for which the growth was 105% (inactive).

In the case of `COC(=O)c1ccccc1C(=O)c1c(C)cc(C)cc1C`, the growth was 102% (inactive). For `CCCCOC(=O)c1ccc(NC(=O)CCl)cc1`, the growth is 84.7% (inactive). Consider `CCOC(=O)/C(O)=C(\C=N\C(=S)Nc1ccc(Cl)c(Cl)c1)C(=O)OCC`, for which the growth was 100% (inactive). `Cc1ccccc1CC(N)C(=O)O` (configuration not stated): the growth is 119% (inactive). With `CC1(C)OC2C(CO)OC(n3ccc(=O)[nH]c3=O)C2O1` (configuration not stated), the growth is 102% (inactive). As to `ClCC(Cl)[C@@H]1CC2C=CC1C2` (some centres not stated), the growth was 115% (inactive).

`O=C(CCl)Nc1ccccc1SCc1cc(Cl)cc2c1OCOC2`: the growth was 96.8% (inactive). With `CCCCN(C(=O)CC)c1ccccc1`, the growth was 102% (inactive).
